# Data from the supplement of paper PMC3545927.
# The other results are listed elsewhere or left out. The hit rate among all sequences tested is not known here.
# Target: furin, P09958
# Test: furin cleavage Z-score vs untreated control; higher = more cleavage, active = 3.5 or more, inactive = 1 or less, 8 variable residues between constant flanks
# Method in brief: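 Cleavage by purified furin was measured on 8-mer peptides fused to a cDNA oligonucleotide and held on magnetic beads by their N-terminus. Reactions (0.01 ml, 1:10 enzyme:substrate) ran 7.5, 15 or 30 min in 50 mM HEPES pH 7.5 with CaCl2 and NaCl. Released DNA was adapter-tagged by PCR and sequenced, with read counts giving abundance. Log counts versus furin-free reactions were lowess-adjusted and scaled by median absolute deviation to give the cleavage Z-score.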
# Chain of furin, P09958 (P09958 whole entry): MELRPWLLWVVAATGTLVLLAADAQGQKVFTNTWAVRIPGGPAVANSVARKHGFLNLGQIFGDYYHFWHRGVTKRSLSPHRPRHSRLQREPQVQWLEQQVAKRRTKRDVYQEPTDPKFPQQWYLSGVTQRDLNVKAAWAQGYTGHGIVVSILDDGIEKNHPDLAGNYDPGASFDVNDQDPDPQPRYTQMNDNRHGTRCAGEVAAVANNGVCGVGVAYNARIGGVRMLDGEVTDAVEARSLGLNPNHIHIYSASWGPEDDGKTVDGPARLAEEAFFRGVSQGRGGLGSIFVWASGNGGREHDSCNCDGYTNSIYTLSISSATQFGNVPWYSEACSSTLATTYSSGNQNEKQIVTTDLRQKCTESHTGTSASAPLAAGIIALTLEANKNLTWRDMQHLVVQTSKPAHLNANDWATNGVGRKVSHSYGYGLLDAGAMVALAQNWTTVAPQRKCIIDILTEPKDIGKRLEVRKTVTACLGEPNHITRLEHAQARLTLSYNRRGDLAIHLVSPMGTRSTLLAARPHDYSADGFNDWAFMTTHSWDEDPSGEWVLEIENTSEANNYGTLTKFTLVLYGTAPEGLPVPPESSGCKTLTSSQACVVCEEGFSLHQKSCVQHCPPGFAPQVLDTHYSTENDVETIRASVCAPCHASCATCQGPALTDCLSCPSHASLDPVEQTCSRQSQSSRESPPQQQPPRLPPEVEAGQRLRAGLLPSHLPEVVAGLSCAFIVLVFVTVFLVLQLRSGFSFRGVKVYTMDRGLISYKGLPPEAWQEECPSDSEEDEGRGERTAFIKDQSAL
Sequence,furin cleavage Z-score (7.5 min),furin cleavage Z-score (15 min),furin cleavage Z-score (30 min)
CAMETCSQHLAGNASASA [HC1718],-0.505 (inactive),1.16,2.25
CARLRKDQLKAGNASASA [FS-2432],-0.25 (inactive),0.106 (inactive),1.29
CARLKRNQEKAGNASASA [FS-2707],-0.221 (inactive),0.44 (inactive),1.38
CARLKRYHSQAGNASASA [FS-2156],1.21,-0.314 (inactive),1.6
CARLKRNIGYAGNASASA [FS-1962],4.52 (active),7.71 (active),8.24 (active)
CARLKREIEKAGNASASA [FS-2431],9.68 (active),9.27 (active),9.19 (active)
CARLGRSIDDAGNASASA [FS-2275],5.11 (active),6.98 (active),5.82 (active)
CARLGRIVDRAGNASASA [FS-1737],-0.217 (inactive),-0.37 (inactive),0.14 (inactive)
CARLKRSRLKAGNASASA [FS-1741],3.6 (active),6.18 (active),7.33 (active)
CARLRRPIGKAGNASASA [FS-3160],-0.962 (inactive),-0.579 (inactive),-1.27 (inactive)
CAIVPCHRPSAGNASASA [HC2304],0.422 (inactive),0.63 (inactive),0.055 (inactive)
CAGKSTKVPAAGNASASA [HC778],1.37,0.655 (inactive),-0.125 (inactive)
CAEMTTPCSGAGNASASA [HC1966],-0.105 (inactive),-0.176 (inactive),-0.555 (inactive)
CASSEANAEDAGNASASA [HC1365],-1.29 (inactive),-2.48 (inactive),-1.24 (inactive)
CAVAGALVAFAGNASASA [HC1090],1.08,-1.61 (inactive),-0.599 (inactive)
CARLTRSNSKAGNASASA [FS-1750],-0.152 (inactive),1.68,-1.49 (inactive)
CARLKRFSMVAGNASASA [FS-2705],1.5,0.596 (inactive),2.46
CARLKRSPDKAGNASASA [FS-2277],9.81 (active),12.1 (active),8.68 (active)
CARAGRDVGSAGNASASA [FS-1989],2.62,3.76 (active),2.8
CARSGRVVGSAGNASASA [FS-3235],-1.67 (inactive),0.0813 (inactive),0.573 (inactive)
CARSKRRKYSAGNASASA [FS-2380],0.793 (inactive),-0.279 (inactive),0.723 (inactive)
CARSKRDISSAGNASASA [FS-3083],9.51 (active),11.2 (active),9.07 (active)

Sequence,furin cleavage Z-score (7.5 min),furin cleavage Z-score (15 min),furin cleavage Z-score (30 min)
CALATRSFGSAGNASASA [HC1334],-0.496 (inactive),0.424 (inactive),-0.551 (inactive)
CARSKKIFGSAGNASASA [FS-2405],-1.12 (inactive),-0.175 (inactive),0.546 (inactive)
CARSKRDGSEAGNASASA [FS-1868],3.53 (active),5.29 (active),5.43 (active)
CAHIDLLVGSAGNASASA [HC291],-0.513 (inactive),-1.31 (inactive),-1.06 (inactive)
CARSYRGISSAGNASASA [FS-2093],1.39,-0.63 (inactive),0.639 (inactive)
CARSKRDVGSAGNASASA [FS-2379],11.6 (active),11.3 (active),8.54 (active)
CASTPCSAFLAGNASASA [HC2547],-0.397 (inactive),-0.0879 (inactive),0.628 (inactive)
CAQKLPINALAGNASASA [HC1380],0.17 (inactive),-0.107 (inactive),-0.819 (inactive)
CAGDFHYVTGAGNASASA [HC1209],-0.771 (inactive),-0.551 (inactive),-1.55 (inactive)
CATTPPSGSWAGNASASA [HC60],-1.04 (inactive),-0.299 (inactive),-0.554 (inactive)
CASYANGSGPAGNASASA [HC397],0.376 (inactive),-1.07 (inactive),0.0876 (inactive)
CADKEVVTSTAGNASASA [HC2294],-0.414 (inactive),-0.137 (inactive),-0.18 (inactive)
CAIRSRVLREAGNASASA [FS-804],12.6 (active),10.5 (active),8.33 (active)
CAGENCGYRRAGNASASA [HC1506],-0.528 (inactive),-0.187 (inactive),-0.341 (inactive)
CAPLRRSKRRAGNASASA [FS-1148],9.4 (active),9.64 (active),8.71 (active)
CAALKRPVEQAGNASASA [FS-2858],-1.15 (inactive),-0.538 (inactive),-0.285 (inactive)
CAAEVRSKRRAGNASASA [FS-3],4.87 (active),4.38 (active),5.1 (active)
CAAERRSVIRAGNASASA [FS-1666],-0.389 (inactive),-2.19 (inactive),-0.341 (inactive)
CAALKRSKRRAGNASASA [FS-1445],11.5 (active),10.6 (active),8.09 (active)
CAIRSALKRPAGNASASA [FS-444],0.37 (inactive),-0.823 (inactive),-0.407 (inactive)
CAIRQVGDFHAGNASASA [HC1207],-0.371 (inactive),-0.615 (inactive),-1.78 (inactive)
